From PubChem BioAssay (NCI)
This is part of a sample that, as a whole, favours compounds with a hit. Of some 83,000 tested, about 20% had one in any assay.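 Step 1: grow cells in 96-well plates. Step 2: add test compound at a single concentration. Step 3: incubate 48 h. Step 4: record percent growth.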 The source made the active and inactive calls. The calls were made as follows: active = growth percent below 10; inactive = the rest.

What was measured:
Assay in all cases: NCI-60 one-dose screen, 48 h (100 = growth as untreated, 0 = no growth, -100 = all killed)
Details in all cases: 10 µM unless noted
[1] = system: NCI-H226 lung
[2] = system: NCI-H322M lung
[3] = system: HOP-62 NSCLC
[4] = system: NCI-H460 lung
[5] = system: HOP-92 NSCLC
[6] = system: NCI-H522 lung
[7] = system: A549/ATCC NSCLC
[8] = system: 786-0 renal
[9] = system: COLO 205 colon
[10] = system: DU-145 prostate
[11] = system: K-562 leukemia
[12] = system: MALME-3M melanoma
[13] = system: MDA-MB-231 breast
[14] = system: RXF 393 renal
[15] = system: SF-268 CNS
[16] = system: SF-295 CNS
[17] = system: SF-539 CNS
[18] = system: UACC-257 melanoma
[19] = system: M14 melanoma
[20] = system: NCI-H23 lung

Measured: growth

CC(=O)N(C)N=Nc1ccc(C)cc1
inactive: [1] 97.7% | [2] 92.3% | [3] 95.8% | [4] 116% | [5] 100% | [6] 92.9% | [7] 113% | [8] 99.9% | [9] 115% | [10] 107% | [11] 105% | [12] 94.5% | [13] 102% | [14] 122% | [15] 91.3% | [16] 101% | [17] 101% | [18] 101% | [19] 96.7%

c1ccc(Oc2c3ccccc3nc3ccccc23)cc1
inactive: [1] 47.9% | [2] 56.3% | [7] 34.1% | [13] 31.2% | [14] 25.4% | [15] 22.7% | [18] 56.7%
active: [20] 8.18% | [4] 3.68% | [5] 8.21% | [6] -27.4% | [8] 1.82% | [9] -10.5% | [10] 8.05% | [11] 8.65% | [16] -39.1% | [17] -19.6% | [19] -13.2%

CC(C)=CCC[C@@H](C)[C@H]1CC[C@@]2(C)C3=C(CC[C@]12C)[C@@]1(C)CC[C@H](O)C(C)(C)[C@@H]1CC3
inactive: [20] 113% | [1] 104% | [2] 122% | [4] 107% | [5] 97.8% | [6] 95% | [7] 97.7% | [8] 101% | [9] 110% | [10] 126% | [11] 91.2% | [12] 110% | [13] 112% | [14] 95.9% | [15] 117% | [17] 101% | [18] 121% | [19] 108%

CCCCCCCCCCCCSC1=C(Cl)C(=O)C(OC)=C(OC)C1=O
active: [6] -63.3%
inactive: [20] 43.7% | [1] 74.6% | [2] 75.8% | [4] 18.2% | [5] 57.9% | [7] 29.4% | [8] 65.6% | [9] 55.4% | [10] 60.2% | [11] 28.2% | [12] 12.5% | [13] 55.5% | [14] 34.1% | [15] 46.1% | [16] 38.3% | [17] 41.5% | [18] 26.8% | [19] 64.1%

CN(C)CCOC(=O)Nc1ccc(Cc2ccc(NC(=O)OCCN(C)C)cc2)cc1
active: [11] -30.1% [100 µM] | [17] -66.5% [100 µM] | [18] -61.6% [100 µM] | [19] -38.6% [100 µM]
inactive: [1] 111% [100 µM] | [2] 96.8% [100 µM] | [3] 97.7% [100 µM] | [4] 92% [100 µM] | [5] 32.7% [100 µM] | [6] 85.2% [100 µM] | [7] 75.8% [100 µM] | [8] 60.1% [100 µM] | [9] 84.2% [100 µM] | [10] 86.3% [100 µM] | [12] 69.1% [100 µM] | [13] 65.8% [100 µM] | [14] 32.2% [100 µM] | [15] 90.3% [100 µM] | [16] 87.6% [100 µM]

Cc1ccccc1CC(N)C(=O)O (stereo not drawn)
inactive: [20] 98.2% | [1] 115% | [2] 98.6% | [4] 109% | [5] 92.3% | [6] 112% | [7] 107% | [8] 107% | [9] 114% | [11] 115% | [12] 116% | [13] 116% | [14] 137% | [15] 101% | [16] 99.6% | [17] 116% | [18] 109% | [19] 100%

O=c1nc(Nc2cccc(Cl)c2)oc2cc(Cl)oc(=O)c12
inactive: [20] 64.5% | [1] 94.9% | [2] 108% | [4] 98.8% | [5] 47.2% | [6] 26.2% | [7] 101% | [8] 85.2% | [9] 80.1% | [10] 113% | [11] 81.6% | [13] 50.9% | [14] 42.5% | [15] 66.9% | [17] 79.8% | [18] 87% | [19] 66.2%

Cc1ccc2nc(-c3ccc(N=Cc4ccccc4O)cc3)sc2c1
inactive: [20] 84.4% | [1] 70.7% | [2] 82.8% | [4] 104% | [5] 78.1% | [6] 61.3% | [7] 71.9% | [8] 77.5% | [9] 140% | [10] 96.8% | [11] 84.8% | [12] 90.3% | [13] 62.2% | [14] 83.4% | [15] 97.7% | [16] 109% | [17] 89.3% | [18] 78.8% | [19] 78.4%

CN(C(=S)S(=O)(=O)C12CC3CC(CC(C3)C1)C2)c1ccccc1
inactive: [20] 97.5% | [1] 93.3% | [2] 114% | [4] 110% | [5] 71.2% | [6] 46.1% | [7] 95.1% | [8] 89.8% | [9] 88.5% | [10] 95.3% | [11] 72% | [12] 108% | [13] 88.9% | [14] 111% | [15] 94.5% | [16] 105% | [17] 97.6% | [18] 87.3% | [19] 107%

BrCc1cccc(C[P+](c2ccccc2)(c2ccccc2)c2ccccc2)c1
active: [9] -35.3%
inactive: [20] 87% | [1] 73.7% | [2] 89% | [4] 48.5% | [5] 32% | [6] 24.6% | [7] 69.4% | [8] 98.8% | [10] 64.9% | [11] 28.8% | [12] 38.3% | [13] 93.2% | [14] 84.4% | [15] 56.4% | [16] 72.2% | [17] 35.4% | [18] 14.2% | [19] 51.4%

O=Cc1c(O)c2ccccc2[nH]c1=O
inactive: [20] 97.8% | [1] 88.6% | [2] 112% | [4] 103% | [5] 110% | [6] 94.8% | [7] 90.1% | [8] 104% | [10] 158% | [11] 111% | [12] 139% | [13] 99.6% | [14] 114% | [15] 110% | [16] 109% | [17] 97.9% | [18] 84.8% | [19] 94.4%

Cc1nc(O)cc(=O)[nH]1
inactive: [20] 108% | [1] 111% | [2] 99.3% | [4] 104% | [5] 76.3% | [6] 103% | [7] 109% | [8] 114% | [9] 115% | [10] 113% | [11] 112% | [12] 106% | [13] 124% | [14] 111% | [15] 105% | [16] 118% | [17] 114% | [18] 92.1% | [19] 105%

Clc1ncnc2nc[nH]c12
inactive: [20] 94.4% | [1] 96.3% | [2] 104% | [4] 103% | [5] 68.8% | [6] 70.5% | [7] 101% | [8] 101% | [9] 101% | [10] 91% | [11] 90.1% | [12] 106% | [13] 99% | [15] 95.8% | [16] 107% | [17] 86.4% | [18] 103% | [19] 97.5%

COc1ccc2c(c1)Nc1ccccc1S2
inactive: [20] 104% | [1] 108% | [2] 101% | [4] 109% | [5] 78.5% | [6] 98.9% | [7] 104% | [8] 98.7% | [9] 111% | [10] 116% | [11] 102% | [12] 105% | [13] 109% | [14] 115% | [16] 108% | [17] 103% | [18] 115% | [19] 101%

COc1ccc(-c2csc(NC(=O)Nc3nc(-c4ccc(OC)cc4)cs3)n2)cc1
inactive: [20] 66.8% | [1] 70.6% | [2] 90.1% | [4] 84.7% | [5] 89% | [6] 92.5% | [7] 81.3% | [8] 97.8% | [9] 98.5% | [10] 72.8% | [11] 67.5% | [13] 92.9% | [14] 98.5% | [15] 81.9% | [16] 87.9% | [17] 90% | [18] 67.4% | [19] 83.6%

C=COC(=O)CCOCC(CC)CCCC (stereo not drawn)
inactive: [1] 98.7% | [2] 98.7% | [3] 97.3% | [4] 106% | [5] 111% | [6] 109% | [7] 89.6% | [8] 91.2% | [9] 111% | [10] 96.5% | [11] 92.9% | [13] 106% | [14] 108% | [15] 99.5% | [16] 102% | [17] 105% | [18] 108% | [19] 99.9%

O=C1C=Cc2ccccc2/C1=C/c1[nH]c(=O)[nH]c1O
inactive: [1] 45.2% | [2] 57.8% | [3] 41.3% | [4] 84.8% | [5] 45.9% | [7] 82% | [8] 27.6% | [9] 34.3% | [10] 54.5% | [11] 26% | [12] 23.5% | [13] 62.6% | [14] 34.2% | [15] 55.2% | [16] 28.9% | [17] 17.6% | [19] 22.3%
active: [6] -17.7% | [18] 2.03%
